An excerpt weighted towards active compounds, which were near 2.4% of everything screened.
RTF Ca sens act: cardiac RTF calcium sensitization | activation, % at 7.2 µM | P19429+P45379 | 0.24% of 340,000 active | IANBD-labeled TnC RTF fluorescence at EC20 calcium; 0% EC20 calcium, 100% full calcium | AID 493008;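 active = activation above the mean over all tested compounds plus 3 SD, cut at about 30% in these data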;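 also: rise in fluorescence read as greater calcium sensitivity of cardiac thin filaments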
RTF Ca sens inh: cardiac RTF calcium desensitization. P19429+P45379. IANBD-labeled cardiac RTF, Ca2+ fluorescence. inhibition, % at 7.15 µM. 0.12% of 340,000 active. AID 493244;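 active = inhibition above the mean inhibition of all tested compounds plus 3 SD, cut at about 17% in these data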;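 also: assay run at fixed EC70 calcium of 1.6 mM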
CRFBP-R2 block: antagonists of CRF-binding protein/CRF-R2 receptor complex; HEK293 CRF-R2/CRF-BP, CRF-induced calcium fluorescence; inhibition, % at 11.8 µM; 0.59% of 350,000 active;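 active = inhibition of the ligand-induced calcium signal above about 50% at the single tested concentration, limit read from the data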
CRFR2-BP ag: agonists of human CRF-binding protein/CRF-R2 receptor complex. HEK293 CRF-R2/CRF-BP, calcium dye fluorescence (FLIPR); percent of saturating CRF peptide response. activation, % at 13.2 µM. 0.46% of 350,000 active. AID 588473;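 active = activation of at least 50%, plus an integration ratio under a set limit after plate pattern correction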;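 also: plate controls were neutral control wells without compound for no effect and CRF at EC100 for full effect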
ANO1 activ: mouse TMEM16A channel activation, primary screen; Q8BHY3; HEK293 TMEM16A/YFP-H148Q/I152L, iodide quench fluorescence; stronger effect = lower value; B-score at 10 µM; 0.3% of 340,000 active; AID 623877;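 active = fluorescence-ratio B-score plate-corrected deviation score at least 3 library SD below zero, with starting fluorescence score within 5 deviations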;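 also: channel opened by trigger with iodide after compound preincubation; score built on the fluorescence ratio of max minus min over baseline; more negative score means more quench and so TMEM16A activation or potentiation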
Target sequence (Q8BHY3 whole entry, looked up): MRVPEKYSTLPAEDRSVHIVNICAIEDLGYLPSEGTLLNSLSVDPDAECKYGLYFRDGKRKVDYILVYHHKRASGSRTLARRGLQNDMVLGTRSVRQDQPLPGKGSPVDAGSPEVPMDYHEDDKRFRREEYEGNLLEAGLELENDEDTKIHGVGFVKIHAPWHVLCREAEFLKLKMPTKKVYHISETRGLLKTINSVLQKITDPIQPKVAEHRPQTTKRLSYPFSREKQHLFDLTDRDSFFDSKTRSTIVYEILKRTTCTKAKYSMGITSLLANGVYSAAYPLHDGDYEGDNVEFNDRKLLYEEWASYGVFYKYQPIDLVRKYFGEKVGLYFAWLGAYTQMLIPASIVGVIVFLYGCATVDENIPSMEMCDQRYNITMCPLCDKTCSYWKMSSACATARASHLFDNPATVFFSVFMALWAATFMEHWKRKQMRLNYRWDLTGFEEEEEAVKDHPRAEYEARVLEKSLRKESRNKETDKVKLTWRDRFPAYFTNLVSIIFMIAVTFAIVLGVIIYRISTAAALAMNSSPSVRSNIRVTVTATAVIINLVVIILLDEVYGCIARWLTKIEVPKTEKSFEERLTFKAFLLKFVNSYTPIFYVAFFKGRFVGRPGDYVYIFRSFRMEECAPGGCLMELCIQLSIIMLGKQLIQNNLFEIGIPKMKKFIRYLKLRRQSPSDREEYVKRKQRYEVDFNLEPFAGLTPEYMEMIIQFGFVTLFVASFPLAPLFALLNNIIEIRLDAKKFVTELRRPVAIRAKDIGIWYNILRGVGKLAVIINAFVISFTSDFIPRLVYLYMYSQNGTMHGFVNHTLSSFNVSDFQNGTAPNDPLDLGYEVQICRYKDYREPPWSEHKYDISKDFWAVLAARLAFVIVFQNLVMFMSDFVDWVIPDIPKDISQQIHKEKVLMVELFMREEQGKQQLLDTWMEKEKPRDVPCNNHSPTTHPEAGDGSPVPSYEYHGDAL
TMEM16A inh: mouse TMEM16A channel inhibition, primary screen | Q8BHY3 | HEK293 TMEM16A/YFP iodide influx fluorescence, ionomycin | normalized B-score (activity score, 25-100; higher = stronger inhibition) at 10 µM | 1.2% of 310,000 active | AID 588511;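 active = ratio plate-corrected score three or more library SD toward inhibition, starting fluorescence score within five deviations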;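 also: score derived from kinetic fluorescence span divided by baseline fluorescence per well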
* hit, by the source's call.

Screening C/C(=C\C(=O)c1sccc1Cl)N(C)C returned RTF Ca sens act -3, RTF Ca sens inh 0, CRFBP-R2 block -10, CRFR2-BP ag -1, ANO1 activ inactive and TMEM16A inh inactive.
COCC1CCN(C(=O)c2cc(COc3cccc4cnccc34)on2)CC1 was read as RTF Ca sens act -2, RTF Ca sens inh 5, CRFBP-R2 block -7, CRFR2-BP ag 0, ANO1 activ inactive and TMEM16A inh inactive.
Screening CCCCn1c(N)c(N(CC(C)C)C(=O)Cc2ccc(S(=O)(=O)N3CCOCC3)s2)c(=O)[nH]c1=O returned RTF Ca sens act 25, RTF Ca sens inh -37, CRFBP-R2 block -53, CRFR2-BP ag 54* and ANO1 activ -7.5*.
For O=C(NC1CC1)c1cccc(NC(=O)C2CCN(S(=O)(=O)c3ccccc3C(F)(F)F)CC2)c1 the results were CRFBP-R2 block -2 and CRFR2-BP ag 2.
`CCc1ccc(N2C(=O)CC(Cn3nc(C)cc3C)C2=O)cc1` (stereo not drawn) gave RTF Ca sens act 0, RTF Ca sens inh -12, CRFBP-R2 block 13, CRFR2-BP ag 1, ANO1 activ inactive and TMEM16A inh inactive.
For CCN1CCN(C(=O)c2cc(COc3ccc(F)cc3F)on2)[C@@H](C)C1=O the results were RTF Ca sens act -6, RTF Ca sens inh 4, CRFBP-R2 block -2, CRFR2-BP ag 5, ANO1 activ inactive and TMEM16A inh inactive.
For CCN1/C(=C2\SC(=S)N(Cc3ccccc3)C2=O)Sc2ccccc21 the results were RTF Ca sens act 18, RTF Ca sens inh 3, CRFBP-R2 block -67, CRFR2-BP ag 51*, ANO1 activ inactive and TMEM16A inh inactive.
Screening CCc1cc2c(=O)n(-c3ccccc3)c(=S)[nH]c2s1 returned RTF Ca sens act -2, RTF Ca sens inh 1, CRFBP-R2 block 10, CRFR2-BP ag -2, ANO1 activ inactive and TMEM16A inh 25*.
For Cc1cc(C(=O)O)cc(Br)c1N the results were RTF Ca sens act 0, RTF Ca sens inh -2, CRFBP-R2 block -7, CRFR2-BP ag -1, ANO1 activ inactive and TMEM16A inh inactive.
CCOCCn1c(SCC(=O)OCc2ccccc2)nc2c1c(=O)[nH]c(=O)n2C was read as RTF Ca sens act 2, RTF Ca sens inh -8, CRFBP-R2 block -44, CRFR2-BP ag 56*, ANO1 activ inactive and TMEM16A inh inactive.
c1ccc(Nc2nc(-c3ccccc3)ns2)cc1 was read as RTF Ca sens act -1, RTF Ca sens inh -1, CRFBP-R2 block -6, CRFR2-BP ag 0, ANO1 activ -8.9* and TMEM16A inh inactive.
`Cc1cc(-c2ccccc2)c2c(=O)[nH][nH]c2n1` gave RTF Ca sens act 2, RTF Ca sens inh -5, CRFBP-R2 block 7, CRFR2-BP ag -1, ANO1 activ inactive and TMEM16A inh inactive.
For Cc1ccc(C(=O)N(C)Cc2ccc(N3CCOCC3)cc2)cc1S(=O)(=O)NCc1ccccc1 the results were RTF Ca sens act -3, RTF Ca sens inh 4, CRFBP-R2 block 4, CRFR2-BP ag 2 and ANO1 activ inactive.
For CC(C)c1nc(SCC(=O)c2ccccc2)c2c(=O)n(C)c(=O)n(C)c2n1 the results were RTF Ca sens act 3, RTF Ca sens inh -3, CRFBP-R2 block -13, CRFR2-BP ag 1, ANO1 activ inactive and TMEM16A inh inactive.
For O=C(Nc1cc(C(F)(F)F)ccc1-n1cncn1)c1ccc(Cl)cc1 the results were RTF Ca sens act -6, RTF Ca sens inh -1, CRFBP-R2 block 82*, CRFR2-BP ag -2, ANO1 activ inactive and TMEM16A inh inactive.
N#Cc1c(N)nc(SC2CCCCC2=O)c(C#N)c1-c1ccco1 (stereo not drawn) was read as RTF Ca sens act -5, RTF Ca sens inh -5, CRFBP-R2 block 106*, CRFR2-BP ag 1, ANO1 activ inactive and TMEM16A inh inactive.
`CC(C)(C)c1nc2cc(Cl)c([N+](=O)[O-])cc2o1` gave RTF Ca sens act 2, RTF Ca sens inh -4, CRFBP-R2 block 1, CRFR2-BP ag 1, ANO1 activ inactive and TMEM16A inh 100*.
`CCCc1ccc(OCc2ccc(C(=O)N3CCSCC3)o2)cc1` gave RTF Ca sens act 4, RTF Ca sens inh 3, CRFBP-R2 block 13, CRFR2-BP ag 0, ANO1 activ inactive and TMEM16A inh 25*.
CCOC(=O)C1CCCN(C(=O)c2cccc(S(=O)(=O)N(Cc3ccccc3)c3ccccc3OC)c2)C1 (stereo not drawn) was read as RTF Ca sens act -8, RTF Ca sens inh -2, CRFBP-R2 block 51*, CRFR2-BP ag -2, ANO1 activ inactive and TMEM16A inh inactive.
For Cc1cn(-c2cc(C(=O)Nc3ccc(C)c(NC(=O)C(=O)c4c[nH]c5ccccc45)c3)cc(C(F)(F)F)c2)cn1 the results were RTF Ca sens act 2, RTF Ca sens inh -10, CRFBP-R2 block -13, CRFR2-BP ag 0, ANO1 activ inactive and TMEM16A inh inactive.
`Cc1cc(C)cc(N(CC(=O)NC2CCCC2)C(=O)CCC(=O)Nc2cc(C)ccn2)c1` gave RTF Ca sens act 5, RTF Ca sens inh -4, CRFBP-R2 block -2, CRFR2-BP ag 0, ANO1 activ inactive and TMEM16A inh inactive.
Screening CCOC(=O)c1c(-c2ccccc2)csc1NC(=O)/C(C#N)=C/c1ccc(OC)c(OC)c1 returned RTF Ca sens act -8, RTF Ca sens inh 9, CRFBP-R2 block -42, CRFR2-BP ag 3, ANO1 activ inactive and TMEM16A inh inactive.
Screening CCCc1nc(SCC(=O)c2ccc(F)cc2)c2ccccc2n1 returned RTF Ca sens act 5, RTF Ca sens inh 2, CRFBP-R2 block -6, CRFR2-BP ag 4, ANO1 activ inactive and TMEM16A inh inactive.
Screening CCOC(=O)C(C(=O)OCC)c1cc(Br)c2noc3c2c1C(=O)c1ccccc1-3 returned RTF Ca sens act 96*, RTF Ca sens inh -145, CRFBP-R2 block 23, CRFR2-BP ag 6, ANO1 activ inactive and TMEM16A inh inactive.
Screening O=S(CC1CC1(Cl)Cl)CC1CC1(Cl)Cl (stereo not drawn) returned RTF Ca sens act 12, RTF Ca sens inh -10, CRFBP-R2 block 18, CRFR2-BP ag -1, ANO1 activ inactive and TMEM16A inh inactive.
`O=[N+]([O-])c1ccc2[nH]c(=S)sc2c1` gave RTF Ca sens act 5, RTF Ca sens inh 8, CRFBP-R2 block 59*, CRFR2-BP ag 37 and ANO1 activ inactive.
`CC(C)(CNC(=O)c1cc(Cl)c(O)c(Cl)c1)N1CCCCC1` gave RTF Ca sens act -8, RTF Ca sens inh -4, CRFBP-R2 block 55*, CRFR2-BP ag -3, ANO1 activ inactive and TMEM16A inh inactive.
`CN(C)c1ccc(Nc2cc(Cl)ncn2)cc1` gave RTF Ca sens act -1, RTF Ca sens inh 0, CRFBP-R2 block 9, CRFR2-BP ag 1, ANO1 activ inactive and TMEM16A inh inactive.

Screening results: PubChem BioAssay, several laboratories
